Experimental findings from PubChem BioAssay (NCI) are described below.

Molecules are shown by their SMILES. About 83,000 compounds went through this panel and 20% of them were active in at least one assay; those are over-represented in the sample as a whole.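 Results are percent growth after 48 hours of single-concentration exposure. 100 means growth as in untreated cells, lower positive values show inhibition; negative values down to -100 show cell death.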 Active and inactive are the calls of the source. How the source made its calls: active means growth percent below 10; inactive means the rest.

The test system of one assay is SNB-19 CNS. The assay is described as follows: NCI-60 one-dose screen, 48 h (100 = growth as untreated, 0 = no growth, -100 = all killed). Particulars: 10 µM unless noted.
`O=C(Nc1ccc(F)cc1)Nc1ccc(CCO)cc1`: the growth is 107% (inactive).
On the same count and under the same terms, the figure for `C[C@@H]1CC[C@@H]2[C@@H]1[C@H](OC(=O)/C=C/c1ccccc1)[C@]1(C3CCCCC3)C[C@@H](OC(=O)CO)[C@@]2(C)O1` is 88.2% (inactive); for `O=C1Nc2ccccc2/C1=C/C(=N/c1nnc(-c2ccccc2)s1)c1ccccc1` it is 103% (inactive); for `CCCCCCCCOC(=O)CC[C@@H](C)[C@H]1CC[C@H]2[C@@H]3[C@H](OC(=O)CCN)C[C@@H]4C[C@H](OC(=O)CCN)CC[C@]4(C)[C@H]3C[C@H](OC(=O)CCN)[C@]12C` it is 116% (inactive).

Another assay relates to PC-3 prostate. The assay is described as above. The following applies: 10 µM unless noted.
As to `Nc1cc2nc3ccccc3sc-2cc1=O`, the growth is 50.8% (inactive).
As to `Cc1noc(C)c1-c1cc(O)cc(C(O)c2ccccc2)c1` (configuration not stated), the growth is 48.4% (inactive).
Take `CCCCCC(=O)N(CCCC)CCCC`: the growth was 99.8% (inactive).
In the case of `COc1ccc(/C=N\NC(=O)c2ccncc2)cc1O`, the growth was 106% (inactive).
Still for that read-out and setting: the figure for `O=C(Cn1cc(CN2C(=O)c3ccccc3S2(=O)=O)nn1)Nc1ccc([N+](=O)[O-])cc1Cl` is 95.4% (inactive); for `Oc1ccc(Nc2nccc(-c3ccc4ccccc4c3)n2)cc1` it is 48.6% (inactive); for `O=C1C=CC(=O)c2c1nc1n2CCCC1` it is 89.7% (inactive).
Same read-out and setting: in the case of `Cc1cc(Nc2nc(N3CCOCC3)nc3ccccc23)n[nH]1` it was 59.9% (inactive); in that of `Cc1ccc(C2CC3c4ccccc4C2C2CCCCN32)cc1` (configuration not stated), 80% (inactive).
Still for that read-out and setting: the figure for `Cc1csc2ccc(Cl)cc12` is 96.8% (inactive).
Turning to `O=S(=O)(Nc1ccc(F)c(Cl)c1)c1ccc(-c2cnc(C3CC3)o2)cc1`, the growth was 24.9% (inactive).
The same measure, in the same setting: in the case of `CC#Cc1nc2ccccc2c(=O)[nH]1` it was 61.4% (inactive); in that of `C[C@H](CCC(=O)O)[C@H]1CC[C@H]2[C@@H]3CC[C@@H]4/C(=C\c5ccco5)C(=O)/C(=C\c5ccco5)C[C@]4(C)[C@H]3CC[C@]12C`, 52.6% (inactive); in that of `Cc1cc(Nc2nc(-c3cccnc3)nc3ccccc23)n[nH]1`, 58.7% (inactive).
The same measure, in the same setting: in the case of `COc1cc(OC)c(/C=C/c2cc[n+](C)c3ccccc23)c(OC)c1` it was 16.5% (inactive); in that of `CCCCCCCCCCCCCCCC[N+]1(CC)CCCC1`, -77.6% (active); in that of `CC(=O)OCC(=O)C1CCC=CC1OC(C)=O` (configuration not stated), 105% (inactive).
`COC1C/C(=N\O)C2OC(c3ccccc3)OCC2O1` (configuration not stated): the growth was 100% (inactive).
On the same count and under the same terms, the figure for `CC[C@H](Nc1nc(N)nc(C)c1C#N)c1nc2cccc(NCc3ccc(C(=O)NO)cc3)c2c(=O)n1-c1ccccc1` is 5.79% (active).
The same measure, in the same setting: in the case of `Cc1nn(-c2ccccc2)c2nc(C)n(-c3ccc(Br)cc3)c(=O)c12` it was 26.4% (inactive).
Same read-out and setting: in the case of `Cc1ccc2c(NCCCN(C)C)c3c(C)nn(C)c3nc2c1` it was 29.2% (inactive); in that of `NC(CC(=O)O)C(=O)OCc1ccccc1` (configuration not stated), 103% (inactive); in that of `NCCN1CCN(c2nccc(-c3ccc4ccccc4c3)n2)CC1`, 45.6% (inactive).
As for `Nc1ccc(Nc2nccc(-c3ccc4ccccc4c3)n2)cc1`, the growth was 58.7% (inactive).
With `CCCNc1nc(SC)nc(-c2cccc(N)c2)c1C#N`, the growth is 93.6% (inactive).
Same read-out and setting: in the case of `CN(C)CCOc1ccc(-c2nc3ccc(-c4nc5ccc(N6CCN(C)CC6)cc5[nH]4)cc3[nH]2)cc1` it was 76.2% (inactive); in that of `CCCCCCCCCCCCN1CCCC(C)C1` (configuration not stated), 67.4% (inactive); in that of `COc1ccc(-c2nc(Nc3cc(C)[nH]n3)c3ccccc3n2)cc1`, 57.2% (inactive).
On the same count and under the same terms, the figure for `CN[C@@]12CC3(C=CC(=O)C=C3)O[C@]1(Cc1ccc(OC)cc1)N(C)C(=O)N2` is 66.8% (inactive).
The same measure, in the same setting: in the case of `COc1cc2cc(COc3nccc(-c4ccc(Cl)cc4)n3)c(=O)[nH]c2cc1OC` it was 71.4% (inactive); in that of `Cc1ccc(S(=O)(=O)N(CCc2ccc(Cl)cc2)S(=O)(=O)c2ccc(C)cc2)cc1`, 85.9% (inactive); in that of `CC[C@H](Nc1cc(C)nc(N)n1)c1nc2cccc(NCc3ccc(C(=O)NO)cc3)c2c(=O)n1-c1ccccc1`, 12.4% (inactive).
`CN1CCCCC1CCN1c2ccccc2Sc2ccc(Br)cc21` (configuration not stated): the growth is 56.2% (inactive).
As to `O=C1Nc2ccc(Br)cc2C12CC(c1ccccc1)=NN2` (configuration not stated), the growth was 29.4% (inactive).
The same measure, in the same setting: the figure for `O=C(N/N=C/c1ccc(O)cc1O)c1cccnc1` is 53.2% (inactive); for `O=C(Nc1ccc(F)cc1)Nc1ccc(CCO)cc1` it is 108% (inactive); for `C[C@@H]1CC[C@@H]2[C@@H]1[C@H](OC(=O)/C=C/c1ccccc1)[C@]1(C3CCCCC3)C[C@@H](OC(=O)CO)[C@@]2(C)O1` it is 22.8% (inactive).
As for `O=C1Nc2ccccc2/C1=C/C(=N/c1nnc(-c2ccccc2)s1)c1ccccc1`, the growth is 78.4% (inactive).
Regarding `CCCCCCCCOC(=O)CC[C@@H](C)[C@H]1CC[C@H]2[C@@H]3[C@H](OC(=O)CCN)C[C@@H]4C[C@H](OC(=O)CCN)CC[C@]4(C)[C@H]3C[C@H](OC(=O)CCN)[C@]12C`, the growth was 87.3% (inactive).

The test system of a further assay is SK-MEL-5 melanoma. The description is as above. Particulars: 10 µM unless noted.
With `Nc1cc2nc3ccccc3sc-2cc1=O`, the growth is 31.3% (inactive).
The same measure, in the same setting: the figure for `Cc1noc(C)c1-c1cc(O)cc(C(O)c2ccccc2)c1` (configuration not stated) is 54.2% (inactive); for `CCCCCC(=O)N(CCCC)CCCC` it is 98.6% (inactive); for `COc1ccc(/C=N\NC(=O)c2ccncc2)cc1O` it is 92.5% (inactive).
On the same count and under the same terms, the figure for `O=C(Cn1cc(CN2C(=O)c3ccccc3S2(=O)=O)nn1)Nc1ccc([N+](=O)[O-])cc1Cl` is 99.7% (inactive); for `Oc1ccc(Nc2nccc(-c3ccc4ccccc4c3)n2)cc1` it is 39.8% (inactive); for `O=C1C=CC(=O)c2c1nc1n2CCCC1` it is 22% (inactive).
Still for that read-out and setting: the figure for `Cc1cc(Nc2nc(N3CCOCC3)nc3ccccc23)n[nH]1` is 79.9% (inactive); for `Cc1ccc(C2CC3c4ccccc4C2C2CCCCN32)cc1` (configuration not stated) it is 76.4% (inactive).
Turning to `Cc1csc2ccc(Cl)cc12`, the growth was 107% (inactive).
Take `O=S(=O)(Nc1ccc(F)c(Cl)c1)c1ccc(-c2cnc(C3CC3)o2)cc1`: the growth was 6.59% (active).
Same read-out and setting: in the case of `CC#Cc1nc2ccccc2c(=O)[nH]1` it was -10% (active); in that of `C[C@H](CCC(=O)O)[C@H]1CC[C@H]2[C@@H]3CC[C@@H]4/C(=C\c5ccco5)C(=O)/C(=C\c5ccco5)C[C@]4(C)[C@H]3CC[C@]12C`, 47.4% (inactive).
As to `Cc1cc(Nc2nc(-c3cccnc3)nc3ccccc23)n[nH]1`, the growth was 73.8% (inactive).
Same read-out and setting: in the case of `COc1cc(OC)c(/C=C/c2cc[n+](C)c3ccccc23)c(OC)c1` it was -47.2% (active).
Same read-out and setting: in the case of `CCCCCCCCCCCCCCCC[N+]1(CC)CCCC1` it was -83.6% (active); in that of `CC(=O)OCC(=O)C1CCC=CC1OC(C)=O` (configuration not stated), 97.7% (inactive).
Same read-out and setting: in the case of `COC1C/C(=N\O)C2OC(c3ccccc3)OCC2O1` (configuration not stated) it was 102% (inactive).
Regarding `CC[C@H](Nc1nc(N)nc(C)c1C#N)c1nc2cccc(NCc3ccc(C(=O)NO)cc3)c2c(=O)n1-c1ccccc1`, the growth was -13.2% (active).
Same read-out and setting: in the case of `Cc1nn(-c2ccccc2)c2nc(C)n(-c3ccc(Br)cc3)c(=O)c12` it was 5.34% (active).
Take `Cc1ccc2c(NCCCN(C)C)c3c(C)nn(C)c3nc2c1`: the growth is 51.3% (inactive).
The same measure, in the same setting: the figure for `NC(CC(=O)O)C(=O)OCc1ccccc1` (configuration not stated) is 97.8% (inactive).
The same measure, in the same setting: the figure for `NCCN1CCN(c2nccc(-c3ccc4ccccc4c3)n2)CC1` is 54.9% (inactive); for `Nc1ccc(Nc2nccc(-c3ccc4ccccc4c3)n2)cc1` it is 47.3% (inactive); for `CCCNc1nc(SC)nc(-c2cccc(N)c2)c1C#N` it is 97.2% (inactive).
On to `CN(C)CCOc1ccc(-c2nc3ccc(-c4nc5ccc(N6CCN(C)CC6)cc5[nH]4)cc3[nH]2)cc1`, for which the growth is 37.5% (inactive).
For `CCCCCCCCCCCCN1CCCC(C)C1` (configuration not stated), the growth is 68.4% (inactive).
On the same count and under the same terms, the figure for `COc1ccc(-c2nc(Nc3cc(C)[nH]n3)c3ccccc3n2)cc1` is 69% (inactive); for `CN[C@@]12CC3(C=CC(=O)C=C3)O[C@]1(Cc1ccc(OC)cc1)N(C)C(=O)N2` it is 77.1% (inactive).
Same read-out and setting: in the case of `COc1cc2cc(COc3nccc(-c4ccc(Cl)cc4)n3)c(=O)[nH]c2cc1OC` it was 77.2% (inactive); in that of `Cc1ccc(S(=O)(=O)N(CCc2ccc(Cl)cc2)S(=O)(=O)c2ccc(C)cc2)cc1`, 87.6% (inactive); in that of `CC[C@H](Nc1cc(C)nc(N)n1)c1nc2cccc(NCc3ccc(C(=O)NO)cc3)c2c(=O)n1-c1ccccc1`, 30% (inactive).
In the case of `CN1CCCCC1CCN1c2ccccc2Sc2ccc(Br)cc21` (configuration not stated), the growth was 60.3% (inactive).
The same measure, in the same setting: in the case of `O=C1Nc2ccc(Br)cc2C12CC(c1ccccc1)=NN2` (configuration not stated) it was 23.9% (inactive); in that of `O=C(N/N=C/c1ccc(O)cc1O)c1cccnc1`, 39.3% (inactive).
On the same count and under the same terms, the figure for `O=C(Nc1ccc(F)cc1)Nc1ccc(CCO)cc1` is 104% (inactive); for `C[C@@H]1CC[C@@H]2[C@@H]1[C@H](OC(=O)/C=C/c1ccccc1)[C@]1(C3CCCCC3)C[C@@H](OC(=O)CO)[C@@]2(C)O1` it is 85.9% (inactive); for `O=C1Nc2ccccc2/C1=C/C(=N/c1nnc(-c2ccccc2)s1)c1ccccc1` it is 93.9% (inactive).
On the same count and under the same terms, in the case of `CCCCCCCCOC(=O)CC[C@@H](C)[C@H]1CC[C@H]2[C@@H]3[C@H](OC(=O)CCN)C[C@@H]4C[C@H](OC(=O)CCN)CC[C@]4(C)[C@H]3C[C@H](OC(=O)CCN)[C@]12C` it was 97% (inactive).
